Data as given in PubChem BioAssay (Tox21).
“And” between values parts separate entries of the source, which are not always exact repeats. Equal values may be shown once. Results filed as inconclusive are left out. Where a call stands in place of a potency, no number is given. Values without a mark were called inactive. The source made the active and inactive calls. The call rests on the fitted dose curve; in most records, active means well fitted cell-killing curve with a large enough effect in the repeat runs; inconclusive means weak or mixed curves, or effect the other way; inactive means no such curve, though single readings can be large or run the other way.

experiment: qHTS assay to identify small molecule agonists of the RXR signaling pathway - cell viability counter screen (AID 1159529); conditions: RXR-alpha-bla HEK293T viability, CellTiter-Glo, 16 h; series mostly up to 76.8 µM; further: nearly all actives have a fitted effect of over 50% in size
From the text: National Center for Advancing Translational Sciences [NCATS]
NIH Chemical Genomics Center [NCGC]
U.S. Environmental Protection Agency [EPA]
National Institutes of Environmental Health Sciences [NIEHS]
National Toxicology Program [NTP]
U.S. Food and Drug Administration [FDA]
The Retinoid X receptor (RXR), a nuclear hormone receptor expressed in liver, spleen, placenta, epidermis, central nervous system. These receptors are able to form homo and heterodimers with other nuclear receptors and due to this heterodimerizing ability, RXR functions as master regulators producing diverse physiological effects. Three subtypes of RXR exist; alpha, beta and gamma. Retinoid X receptor alpha (RXR-alpha) has potential roles in metabolic signaling pathways, skin alopecia, dermal cysts, cardiac development, insulin sensitization etc. Therefore screening environmental chemicals on RXR-alpha signaling can be used for the studies focused on such therapeutic applications. For quantification of RXR-alpha ligands signaling, GeneBLAzer RXR alpha-UAS-bla HEK 293T (Life Technologies, Carlsbad, CA) cells containing a beta-lactamase reporter-gene under control of Retinoid X receptor-alpha response element were used to screen Tox21 10K library. The cytotoxicity of the Tox21 compound library against the RXR-alpha HEK 293T cell line was tested in parallel by measuring cell viability using CellTiter-Glo assay (Promega Corporation, Madison, WI) in the same wells.
Tox21 Assay Protocol Summary:
RXR-alpha HEK 293T cells were dispensed at 2,000 cells/6 uL of assay medium containing 2% charcoal-stripped FBS using a Multidrop Combi (ThermoFisher Scientific, Waltham, MA) dispenser. The assay was performed in black wall/clear-bottom 1536-well plates (Greiner Bio-One North America Inc. Monroe, NC). Tetraoctyl ammonium bromide was used as a positive control in the cytotoxicity screen. After the assay plates were incubated at 37 C and 5% CO2 for 5 hr, 23 nL of compounds dissolved in DMSO, positive control or DMSO only were transferred to the assay plate by a Pintool station (Kalypsys, San Diego, CA). The assay plates were incubated at 37 C and 5% CO2 for 16 hr. One uL of LiveBLAzer B/G FRET substrate (Life Technologies) was added using a Flying Reagent Dispenser (FRD) (Aurora Discovery, San Diego, CA) and the plates were incubated at room temperature for 2 hr. Fluorescence intensity (405 nm excitation, 460/530 nm emission) was measured using an Envision plate reader (PerkinElmer, Shelton, CT). For cytotoxicity, 4 uL/well of CellTiter-Glo reagent was added into the assay plates using an FRD. After 30 min incubation at room temperature, the luminescence intensity was measured using a ViewLux plate reader (PerkinElmer).
Potency means the concentration at half of the fitted maximal effect.

SMILES	Potency	activity change, negative = cytotoxicity
OC[P+](CO)(CO)CO	inactive	
O=CC=O	inactive	
O=C(O)CCCOc1ccc(Cl)cc1Cl	inactive	
CCCCC#N	inactive	
CCCN(CCOc1c(Cl)cc(Cl)cc1Cl)C(=O)n1ccnc1	inactive	
CC(Cc1ccccc1)NCc1ccccc1Cl (stereo not given)	inactive	
CCC(C)(C)c1ccc(O)c(C(C)(C)CC)c1	12.2 µM (active) and 12.3 µM (active)	
CC(C)c1ccc(OP(=O)(Oc2ccc(C(C)C)cc2)Oc2ccc(C(C)C)cc2)cc1	19.6 µM (active) and 19.5 µM (active)	
CCC1(CC)C(=O)NC(=O)NC1=O	inactive	
COC(=O)Cc1ccccc1	inactive	
Cc1nnc(-c2ccccc2)c(=O)n1N	inactive	
CCCCC1C(=O)NC(=O)N(C2CCCCC2)C1=O (stereo not given)	inactive	
COc1ccc(C(=O)c2c(C)n(CCN3CCOCC3)c3ccccc23)cc1	inactive	
CC(Oc1cccc(Cl)c1)C(=O)O (stereo not given)	inactive	
C#C[C@]1(O)CC[C@H]2[C@@H]3CCC4=CC(=O)CCC4=C3C=C[C@@]21CC	inactive	
CN1CC[C@]23c4c5ccc(O)c4O[C@H]2[C@@H](O)C=C[C@H]3[C@H]1C5	inactive	
O=C(O)COc1cc(Cl)c(Cl)cc1Cl	inactive	
CCOC(=O)C1OC1(C)c1ccccc1 (stereo not given)	inactive	
CC1(C)[C@H](C(=O)O[C@H](C#N)c2cccc(Oc3ccccc3)c2)[C@@H]1C=C(Br)Br	inactive	
OCCSSCCO	inactive	

SMILES	Potency	activity change, negative = cytotoxicity
CCCCCCCCCCCCN(C)C	inactive	
NC(=S)c1c(Cl)cccc1Cl	inactive	
C1CS1	inactive	
CCCSP(=S)(OCC)Oc1ccc(SC)cc1 (stereo not given)	inactive	
C[N+]1(CCF)[C@@H]2CC[C@H]1CC(OC(=O)C(O)(c1ccccc1)c1ccccc1)C2 (stereo not given in full)	inactive	
CCNC(=O)NC(=O)/C(C#N)=N/OC	inactive	
Oc1cccc(Cl)c1	inactive	
O=C(O)C(Cl)(Cl)Br	inactive	
CC(Oc1cc(Cl)c(Cl)cc1Cl)C(=O)O (stereo not given)	inactive	
CCCC[P+](CC)(CCCC)CCCC (tested in a mixture with another compound)	inactive	
CCC1(CCC(C)C)C(=O)NC(=O)NC1=O	inactive	
CC[N+]1(C)CCCC(OC(=O)C(O)(c2ccccc2)c2ccccc2)C1 (stereo not given)	inactive	
[Cl-].[Cl-].[Hg+2]	3.08 µM (active) and 3.09 µM (active)	
COC1=CC(=O)O[C@@H](/C=C/c2ccc3c(c2)OCO3)C1	inactive	
OCC1CO1 (stereo not given)	inactive	
CCCCCCCCCCCCN=C(N)N		-15.3% [at 2.72 µM]
c1ccc2sc(SNC3CCCCC3)nc2c1	inactive	
C=CC(=O)NC(C)(C)CC(C)=O	inactive	
Cc1cccc(C)c1NC1=NCCCS1	inactive	
CC(C)(C)NCC(O)c1cc(Cl)c(N)c(C(F)(F)F)c1 (stereo not given)	inactive	
